From PubChem BioAssay AID2284383 (EPA ToxCast)
Results filed as inconclusive are left out. Active and inactive are the calls of the source. How the source made its calls: active means hit-call score of the fitted dose curve at least 0.9, where 1 is the maximum; inconclusive means response in the unintended direction; inactive means score below 0.9.

Biological target: human Retinoic Acid Receptor gamma (RARg) Agonism, RARG (gene 5916) (UniProt P13631)
Test: ERF_TW_NR_COA_hRARG: Eurofins (ERF) Nuclear Receptor (NR) Functional Coactivator Assay for human Retinoic Acid Receptor gamma (RARg) Agonism
Description: ERF_TW_NR_COA_hRARG is a biochemical, single-readout assay that uses extracted gene-proteins in a cell-free assay. Measurements were taken 16 hours after chemical dosing in a 96-well plate. […] It is designed to measure FRET using a type of binding reporter as detected by fluorescence intensity of AM580 with fluorimetry technology.Data from the assay component ERF_TW_NR_COA_hRARG was analyzed at the assay endpoint, ERF_TW_NR_COA_hRARG, in the positive analysis fitting direction relative to DMSO as the negative control and baseline of activity. Using a type of binding reporter, gain-of-signal activity can be used to understand changes in binding as they relate to gene RARG. To generalize the intended target to other relatable targets, this assay endpoint is annotated to the nuclear receptor intended target family, where the subfamily is non-steroidal.
Human recombinant retinoic acid receptor […] (RARgamma) receptors expressed in bacteria are used. Test compound and/or vehicle is incubated with the 25 nM receptors and binding buffer in modified Tris-HCl buffer pH 7.4 for 16 hours at 4C. Determination of the amount of complex formed is read spectrofluorimetrically (excitation:337 nm, emission:620/665 nm). Test compound-induced increase in fluorescence by 50 percent or more (>/= 50%) relative to the 0.3 uM AM580 response indicates possible RARgamma receptor agonist activity. […] Membrane protein may change from lot to lot, the concentration used will be adjusted if necessary.

human Retinoic Acid Receptor gamma (RARg) Agonism, RARG (gene 5916), sequence (P13631 whole entry, looked up): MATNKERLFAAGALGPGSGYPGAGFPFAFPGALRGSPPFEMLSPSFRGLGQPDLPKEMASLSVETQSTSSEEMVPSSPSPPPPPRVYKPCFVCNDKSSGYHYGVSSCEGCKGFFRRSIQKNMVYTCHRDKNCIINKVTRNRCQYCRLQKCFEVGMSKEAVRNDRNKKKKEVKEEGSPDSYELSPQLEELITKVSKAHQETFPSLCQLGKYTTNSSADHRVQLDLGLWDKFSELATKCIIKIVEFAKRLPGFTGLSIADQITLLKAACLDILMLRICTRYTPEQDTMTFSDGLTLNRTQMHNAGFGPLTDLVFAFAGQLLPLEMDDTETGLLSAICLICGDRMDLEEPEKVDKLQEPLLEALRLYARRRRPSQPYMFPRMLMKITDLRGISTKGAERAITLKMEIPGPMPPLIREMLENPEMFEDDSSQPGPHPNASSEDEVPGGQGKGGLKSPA

Structure (SMILES) | AC50 | outcome
ClC1=C(Cl)[C@]2(Cl)[C@@H]3[C@@H]4C[C@@H]([C@H]5O[C@@H]45)[C@@H]3[C@@]1(Cl)C2(Cl)Cl | 6.6 µM (active) | 
Cc1ccc2cc3c(ccc4ccccc43)c3c2c1CC3 |  | inactive
ClC1=C(Cl)[C@]2(Cl)[C@@H]3[C@H]4C[C@H]([C@@H]5O[C@H]45)[C@@H]3[C@@]1(Cl)C2(Cl)Cl | 6.15 µM (active) | 
